The source of these data is PubChem BioAssay (NCI).

About 83,000 compounds went through this panel and 20% of them were active in at least one assay; those are over-represented in the sample as a whole.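 Note: values are percent growth. 100 is the growth of untreated cells, values between 100 and 0 indicate rising inhibition; between -100 and 0 indicates cell death.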 Unmarked numbers belong to inactive results. Activity calls are given as the source filed them. Rule for the calls: active = growth percent below 10; inactive = the rest.

This experiment deals with MDA-MB-468 breast. Description: NCI-60 one-dose screen, 48 h (100 = growth as untreated, 0 = no growth, -100 = all killed). The conditions noted are these: 10 µM unless noted.
With `CCOC(=O)C1=C(C)NC(=O)NC1c1ccc(OCC(=O)N/N=C/c2ccc(Cl)cc2)cc1` (stereo not given), the growth is 96.5%.

Take `NS(=O)(=O)c1ccc(Nc2nc(N/N=C/c3ccc(C(F)(F)F)cc3)nc(Nc3ccccc3)n2)cc1`: the growth is 34.3%.

For the compound `N#Cc1c(Nc2ccccc2)nn2c(-c3ccc([N+](=O)[O-])cc3)ccnc12`, the growth was 106%.

On to `O=c1c2c(c3ccccc3n1-c1ccccc1)NC(=S)NC2c1ccccc1` (stereo not given), for which the growth is 74.4%.

In the case of `CC(C)(C)c1nc(-c2cccc(NS(=O)(=O)c3c(F)cccc3F)c2F)c(-c2ccnc(N)n2)s1`, the growth was 140%.

With `Cc1ccnc2c(OCc3ccccc3)cccc12`, the growth was 34.2%.

Regarding `COc1ccc(/C=C\c2cc(OC)c(OC)c(OC)c2)cc1OCC(=O)Nc1ccc2nc(C)sc2c1`, the growth was 7.78% (active).

For `CN(Cc1cnc2nc(N)nc(N)c2n1)c1c(Cl)cc(C(=O)NC(CCC(=O)O)C(=O)O)cc1Cl` (stereo not given), the growth was 15.3%.

As for `COc1cc2cc(Oc3ccc(NC(=O)Nc4ccc(F)c(C(F)(F)F)c4)cc3)c(C)nc2cc1OCCN(C)C`, the growth was 93.4%.

`Clc1ccc(C2=NN=C3C(Cc4ccccc4)=Nc4ccccc4N3C2)cc1`: the growth is 84.7%.

As to `O=C1N=c2ccccc2=C1c1sc(=S)n(C2CC(=O)N(c3ccc(Cl)cc3)C2=O)c1O` (stereo not given), the growth is 95.2%.

In the case of `O=c1c2cccc(F)c2sc2c(NCCCNCCO)nc3ccccc3c12`, the growth is -18.3% (active).

In the case of `O=C1Nc2c(ccc(Cl)c2Cl)/C1=C\c1cc(C(F)(F)F)cc(C(F)(F)F)c1`, the growth was 7.18% (active).

For `O=CN1N=C(c2ccc(F)cc2)CC1c1cccc(Nc2ccnc3cc(C(F)(F)F)ccc23)c1` (stereo not given), the growth was 29.2%.

As for `O=c1[nH]c(O)c(/C=C2/C=Nc3ccccc32)[nH]1`, the growth was 66.1%.

Regarding `C#Cc1ccc(-n2c(/C=C/c3ccc(C(F)(F)F)cc3)nc3ncccc3c2=O)cc1`, the growth is -9.87% (active).

As for `ClC1c2ccccc2CCc2ccccc21`, the growth was 111%.

Consider `Clc1ccccc1CNc1c2ccccc2nc2ccccc12`, for which the growth was -27.9% (active).

`CCC(C)Nc1ccc(N)cc1` (stereo not given): the growth was -30.9% (active).

On to `Cc1cccc(NC(=O)N/C(N)=N/c2nc(C)c(C)s2)c1`, for which the growth is 14%.

Consider `CCCCCCNC(=O)Oc1ccc(/C(=C(/C)c2ccccc2)c2ccc(OCCN3CCCCCC3)cc2)cc1`, for which the growth was 9.72% (active).

As for `N=C(N)c1ccc(-c2ccc(-c3cccs3)o2)cc1`, the growth was -40.5% (active).

With `COc1cc(-c2nn(-c3ccc(NC(=O)c4ccc(Cl)c(C(F)(F)F)c4)cc3)cc2-c2ccncc2)ccc1Cl`, the growth is 26%.

Take `CCNc1ncnc2c1cnn2C1CCCO1` (stereo not given): the growth is 102%.

Regarding `COc1ccc(-c2nnc(SCC(=O)Nc3ccc(C(=O)/C=C/c4ccccc4)cc3)o2)cc1OC`, the growth is 91.1%.

Consider `CC1=C(CCC(C)N(C)Cc2ccc(OCCCN3CCCC3)cc2)C(C)(C)CCC1` (stereo not given), for which the growth is -18.6% (active).

With `O=C(O)/C=C/c1cn(-c2ccccc2)nc1-c1ccc(F)cc1`, the growth was 104%.

Take `CC(C)(C)CC(C)(C)N(CSc1ccc(Cl)cc1)CSc1ccc(Cl)cc1`: the growth was 63.7%.

Turning to `O=C(Nc1cccc(-c2ccc(N3CCOCC3)nn2)c1)Nc1cccc(C(F)(F)F)c1`, the growth was 29.1%.

With `Cc1nc(Nc2ccccn2)sc1C(=O)/C=C/c1ccc(Cl)cc1`, the growth is 16.4%.

For `COc1ccc2c(c1)c(-c1nc(-c3c[nH]c4ncccc34)cs1)cn2CCN`, the growth was 1.91% (active).

For `Cc1cc(N2CCOCC2)nc(NCc2cc(Nc3ccnc4cc(Cl)ccc34)ccc2F)n1`, the growth was -71.9% (active).

Take `CC(=O)N1CC(Nc2ccc(OC(F)(F)F)cc2)=CC1=O`: the growth is 13.8%.

In the case of `O=C1Nc2ccc(F)cc2/C1=C\c1c(-c2ccccc2)nc2ccccn12`, the growth is 35.6%.

In the case of `O=C(/C=C/CN1CCOCC1)Nc1cc2c(Nc3cccc(Cl)c3F)ncnc2cc1OCCOC(F)F`, the growth is -15.3% (active).

Turning to `Nc1nc2c(c3ncccc13)C(c1ccc(Cl)c(Cl)c1)Cc1ncccc1-2` (stereo not given), the growth is -6.48% (active).

`COc1cccc(C(=O)NNc2nc(N3CCN(C4CCCCC4)CC3)nc(N3CCN(C(c4ccccc4)c4ccccc4)CC3)n2)c1`: the growth is 13.6%.

Take `[2H]C([2H])([2H])Oc1cc(F)ccc1/C=C/C(=O)/C=C(/C=C/c1ccc(F)cc1OC([2H])([2H])[2H])OB(F)F`: the growth was 46.1%.

`CCCCCCCC(=O)SCC/C=C/[C@@H]1CC(=O)NCc2cccc(n2)C2=N[C@@](C)(CS2)C(=O)N[C@@H](C(C)C)C(=O)O1`: the growth is 12.4%.

For `C/C(=N/NC(=S)Nc1ccccc1)c1nc2ccc(Cl)cc2[nH]1`, the growth is -44.3% (active).
